# This excerpt belongs to a sample that is enriched for hits.
# Cycloheximide cs: counter-screen hit for Shiga toxin inhibitors, cycloheximide. cell reporter, cycloheximide protein synthesis inhibition counterscreen. max response, %. actives 12% (n = 300,000). AID 2314; in the data active = max response mostly above about 13%, no sharp cut-off; inactive = mostly below about 14%; note: read at 38.3 µM for the half of the compounds with a filed dose; 0% is about no effect
# Shiga toxin inh: Shiga toxin inhibition; Vero cells, Shiga toxin protein synthesis inhibition reporter; inhibition, % at 38.7 µM; actives 9.2% (n = 290,000); AID 2315; in the data active = inhibition mostly above about 28%, no sharp cut-off; inactive = mostly below about 43%; note: 0% is about no effect
# LmPK inh: blocks Leishmania mexicana pyruvate kinase activity; Q27686; purified LmPK, Kinase-Glo ATP luminescence, 1 h; Potency, µM (series often up to 57.5 µM), without a hit: at the highest dose activity change, negative = inhibition, usual class: inhibitors; actives 0.37% (n = 290,000); AID 1721; note: potency is the fitted concentration of half-maximal effect; % is set by controls: 0 for no effect and ±100 for the full control effect
# Target sequence (Q27686 whole entry, looked up): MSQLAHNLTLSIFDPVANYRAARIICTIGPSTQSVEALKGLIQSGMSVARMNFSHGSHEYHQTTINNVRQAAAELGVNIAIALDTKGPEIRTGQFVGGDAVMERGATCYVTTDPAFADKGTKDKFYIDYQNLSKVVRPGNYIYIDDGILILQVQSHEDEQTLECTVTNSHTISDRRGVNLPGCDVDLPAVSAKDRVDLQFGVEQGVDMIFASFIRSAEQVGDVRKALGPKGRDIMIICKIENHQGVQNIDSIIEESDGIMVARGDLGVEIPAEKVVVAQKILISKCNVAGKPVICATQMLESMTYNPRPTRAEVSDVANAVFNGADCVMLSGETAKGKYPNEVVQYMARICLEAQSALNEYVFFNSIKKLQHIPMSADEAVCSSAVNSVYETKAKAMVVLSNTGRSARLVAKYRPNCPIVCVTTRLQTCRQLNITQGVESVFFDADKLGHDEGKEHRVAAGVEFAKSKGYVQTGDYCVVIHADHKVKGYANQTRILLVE
#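 Kinase-Glo luminescence read after 1 h RT reaction of 0.1 nM LmPK with 0.5 mM PEP and 0.1 mM ADP. Activity scaled between uninhibited and enzyme-free controls.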
# Sm TGR block: blocks Schistosoma mansoni thioredoxin glutathione reductase | purified TGR, DTNB reduction, TNB absorbance 405 nm | AID 485364 | actives 3% (n = 360,000) | Potency, µM (doses to about 114 µM), for the others: at the top dose activity change, negative = inhibition, usual class: inhibitors | Q962Y6; note: potency is the fitted concentration of half-maximal effect; % is set by controls: 0 for no effect and ±100 for the full control effect; nearly all actives have a fitted effect of over 60% in size
#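 First, TGR (20 nM dispensed) and NADPH were mixed with compound. Second, a 15 min room-temperature incubation followed. Third, further NADPH and then DTNB were added to start the reaction. Finally, TNB absorbance was monitored kinetically.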
# Tb PYK inh: inhibitors of Trypanosoma brucei pyruvate kinase | Potency, µM (highest dose often 76.8 µM), without a hit: at the top dose activity, negative = inhibition, actives largely listed as inhibitors | Q57TT1 | AID 624173 | TbPYK enzyme, Kinase-Glo Plus ATP luminescence, 45 min | actives 0.12% (n = 410,000); note: potency is the fitted concentration of half-maximal effect; % is set by controls: 0 for no effect and ±100 for the full control effect; nearly all actives have a fitted effect of over 50% in size
#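 Glycolytic pyruvate kinase of T. brucei was incubated with substrate, test compound and 130 uM ADP for 45 minutes at room temperature. Luminescent Kinase-Glo Plus signal was measured after 10 minutes.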
# FBPA Giardia inh: Giardia lamblia aldolase inhibition; purified Giardia FBPA; Potency, µM (series often up to 59.6 µM), without a hit: top-dose activity, negative = inhibition, usual class: inhibitors; actives 0.71% (n = 290,000); AID 2451; note: potency is the fitted concentration of half-maximal effect; % is set by controls: 0 for no effect and ±100 for the full control effect; nearly all actives have a fitted effect of over 55% in size
#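 40 nM FBPA preincubated 10 min at RT with compound (up to 57.5 uM final), then substrate plus GAPDH/TPI/NAD/arsenate coupling and diaphorase/resazurin added. Fluorescence read after 20 min at RT, 525/598 nm.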
# Starred values were filed as active, the others as inactive; ? = inconclusive; nt = no result shown; + = active, no number; [ ] = remark or other dose. Unless noted, calls come from the whole dose curve; as a rule, active = well fitted curve in the direction sought with a large enough effect; inconclusive = small, poorly fitted or top-dose-only effect, or another doubt; inactive = no such curve, though single readings can be large; an effect the other way counts as inactive or inconclusive.
SMILES,Cycloheximide cs,Shiga toxin inh,LmPK inh,Sm TGR block,Tb PYK inh,FBPA Giardia inh
O=C(OCc1nc2ccccc2s1)c1cccc(S(=O)(=O)N2CCOCC2)c1,37*,108*,-5%,0%,5%,1%
COc1ccc(-c2csc(N(CC3CCCO3)C(=O)c3cccs3)n2)cc1 (stereo not drawn),3,20,12%,4%,3%,0%
Cc1ccc(SC(CC(=O)c2ccc(C)cc2)C(=O)O)cc1 (stereo not drawn),15,18,-2%,13µM*,-18%,4%
O=C1Nc2ccc(Cl)cc2C12Nc1ccccc1-c1nnc(SCc3ccccc3F)nc1O2 (stereo not drawn),28*,-48,-7%,-9%,-8%,-21%
CCC(C)Sc1oc(-c2ccco2)nc1S(=O)(=O)c1ccc(C)cc1 (stereo not drawn),nt,nt,nt,15%,4%,nt
O=C(NCc1ccccc1)Nc1cccn(Cc2cccc(F)c2)c1=O,6,4,2%,-8%,2%,-4%
O=c1c2ccccc2cnn1Cc1ccc(Cl)c(Cl)c1,-6,-6,-10%,1%,3%,-4%
CC(C)c1ccc(-c2nnc3n(CCc4ccccc4)c(=O)c4ccccc4n23)cc1,nt,nt,nt,44%,-12%,nt
CCOC(=O)CCCC(=O)N1CCOCCOCCN(C(=O)CCCC(=O)OCC)CCOCCOCC1,43*,63*,2%,18%,2%,0%
COc1ccc(C(=O)c2oc3ccc(OC)cc3c2NC(C)=O)cc1,0,-4,-1%,-20%,-2%,-1%
CCC(=O)Nc1ccccc1-c1nc2ccccc2n(CC(=O)c2ccc(Br)cc2)c1=O,nt,nt,nt,1%,-7%,nt
Cc1ccc(C(=O)NC(Cc2c[nH]c3ccccc23)C(=O)O)cc1 (stereo not drawn),-1,-8,-4%,1%,-26%,17%
COc1ccccc1/C=C/C(=O)NNC(=O)c1cccs1,26*,71*,-2%,21%,-7%,15%
O=S(=O)(Cc1ccccc1Cl)Nc1ccccn1,9,3,-6%,25µM*,4%,3%
Cc1ccc(C(=O)O)cc1NC(=S)NC(=O)c1ccc(-c2ccc(Cl)cc2)o1,-3,-1,9%,10µM*,4%,-14%
c1ccc(OCCn2c(-c3ccco3)nc3ccccc32)cc1,20*,70*,-6%,8.9µM*,?,-8%
CCC(=O)Nc1cccc2cccnc12,5,27,0%,nt,2%,-5%
COc1ccc(C(=O)c2coc3ccc(O)cc23)cc1,46*,43*,-4%,3%,-2%,-5%
CC(C)(C)C1CCc2nc(NC(=O)Cc3cn4ccsc4n3)sc2C1 (stereo not drawn),37*,146*,-1%,-13%,7%,4%
CC1C/C(=N/NC(=O)c2cccc(F)c2)c2ccc(O)cc2C1 (stereo not drawn),42*,+,4%,-1%,0%,6%
COc1ccc(CCNC(=O)C(=O)NCC(c2ccco2)S(=O)(=O)c2ccccc2)cc1OC (stereo not drawn),nt,nt,nt,13µM*,0%,nt
O=c1c2ccccc2nnn1-c1ccc(Br)cc1,44*,97*,4%,-1%,0%,0%
CCOc1ccc(OCC)c(NC(=O)c2cc(S(=O)(=O)N3CCc4ccccc43)cn2C)c1,nt,nt,nt,-2%,7%,nt
COc1ccc(C(C)=O)cc1CSc1nnc(C)s1,0,39,-4%,45µM*,1%,8%
Cc1csc(N2CCc3ccccc32)n1,23*,27,-2%,-5%,-1%,4%
SMILES,Cycloheximide cs,Shiga toxin inh,LmPK inh,Sm TGR block,Tb PYK inh,FBPA Giardia inh
C#CCOCCOCCOCCNc1nc(N2CCN(C(=O)C([C@@H](C)CC)n3cc(C(N)CO)nn3)CC2)nc(N2CCN(C(=O)[C@H](CCC(=O)O)n3cc(C(N)[C@H](C)CC)nn3)CC2)n1 (stereo partly drawn),-3,-2,4%,0%,nt,4%
Cc1cc(C)c2c(=O)nc(SCc3ccccc3C)n(C3CC3)c2n1,nt,nt,nt,3%,-2%,nt
Cc1ccccc1-c1nc(CN2CCC(C(=O)NCc3ccccc3Cl)CC2)c(C)o1,nt,nt,nt,6%,1%,nt
CCCCCCc1cc2cc(-c3nnc(-c4cccc(Cl)c4)o3)c(=O)oc2cc1O,nt,nt,nt,-3%,4%,nt
COc1ncc2ncc(=O)n(C[C@H]3CCCO3)c2n1,nt,nt,nt,nt,nt,-2%
Cc1ccc(C(C)C)c(OCCSc2nc3ccccc3n2CC(O)CO)c1 (stereo not drawn),nt,nt,nt,4%,3%,nt
CC#CC(=O)N1CCCC(Cc2cccc(OC)c2)(C(=O)OCC)C1 (stereo not drawn),43*,33*,-2%,2%,-3%,0%
O=[N+]([O-])c1ccc2nc(SCc3ccccc3Cl)sc2c1,2,23,-1%,0%,9%,1%
COc1ccc(-c2cc(C(=O)Nc3cccc(O)c3)on2)cc1OC,nt,nt,nt,-2%,10%,nt
N#Cc1ccccc1S(=O)(=O)N1CCN(C(=O)[C@@H]2CCCN2C(=O)c2cccs2)CC1,nt,nt,nt,-17%,6%,nt
Cc1ccc(NC(=O)CCc2ccc(C)o2)c(C)c1,13,15,-2%,-9%,-10%,nt
C=CCn1cccc(C(=O)Nc2ccc(OC)cc2)c1=O,48*,62*,-9%,9%,-5%,1%
COC(C[C@@H](O)CC(=O)[C@@H](C)OCc1ccccc1)OC,-2,10,1%,1%,1%,7%
CCOc1ccc(OCc2ccc(C(=O)NCC3CCCO3)o2)cc1 (stereo not drawn),21,30,6%,-10%,-2%,2%
CC(=O)Nc1nc2n(n1)C(c1ccccc1)C=C(c1ccccc1)N2 (stereo not drawn),-4,-14,-3%,4µM*,-7%,-18%
CCc1ccc(-n2c(SCc3cccc(F)c3)nc3[nH]ncc3c2=O)cc1,nt,nt,nt,-4%,2%,nt
COc1ccc(-c2nc3nc(C)cc(C)n3n2)cc1,17*,37*,?,4%,-2%,0%
COc1ccc(CNS(=O)(=O)c2ccc(-c3ccc(=O)[nH]n3)o2)cc1,-1,-6,-6%,89µM*,-1%,nt
O=C(Cn1nc(-c2ccccc2)c2cnc3ccccc3c21)Nc1ccccc1,nt,nt,nt,1%,1%,nt
C/C(CC(=O)Nc1ccc2c(c1)OCO2)=N\NC(=O)c1ccc(N)cc1,22*,53*,-5%,40µM*,-4%,-13%
Cc1ccccc1-c1nsc(SCC(=O)Nc2ccc3c(c2)OCO3)n1,33*,35,4%,0%,7%,2%
N#CCc1ccc(C(=O)c2ccccc2)s1,18*,44,2%,7%,0%,-1%
Cc1cccc(NC(=O)/C(C#N)=C/c2ccccc2O)n1,40*,78*,-7%,89µM*,4%,3%
CCc1ccc(Oc2cc(Cl)nc(N)n2)cc1,50*,65*,-4%,3%,-5%,0%
CCOC(=O)/C=C/C(=O)OCC(=O)Nc1ccc(OC)c(Cl)c1,12*,-2,0%,18µM*,-2%,2%
N/C(=N/OC(=O)c1ccccc1Cl)c1nonc1N,38*,90*,1%[11.5 µM],12%,?,-6%

# Compound activity (PubChem BioAssay)
